Test results taken from the antibiotic and cytotoxicity screens of Wong et al. (2023).
In all, about 39,000 compounds went through this assay and about 3,300 (8.5%) were called active. The sample holds actives, similar compounds and a random draw of the others, so the mix is not that of the screen.

Test system: HepG2
Assay: cytotoxicity call (relative viability < 0.9)
Details: 10 µM

Structure (SMILES) | cytotoxicity call
Cc1ccc(S(=O)(=O)Nc2ccc3c(c2)C(=O)N([C@H](C)CO)C[C@H](C)[C@H](CN(C)Cc2ccc(C(F)(F)F)cc2)OCCCC[C@@H](C)O3)cc1 | active
C[C@@H]1CN([C@@H](C)CO)C(=O)c2cc(NS(=O)(=O)c3cccs3)ccc2O[C@@H](C)CCCCO[C@H]1CN(C)S(=O)(=O)c1ccc(Cl)cc1 | active
CCC(=C(c1ccccc1)c1ccc(OCCN(C)C)cc1)c1ccccc1.O=C(O)CC(O)(CC(=O)O)C(=O)O | inactive
C[C@@H]1CCCCO[C@@H](CN(C)Cc2ccc(C(F)(F)F)cc2)[C@H](C)CN([C@H](C)CO)C(=O)c2cc(NS(=O)(=O)c3ccc(Cl)cc3)ccc2O1 | active
COc1ccccc1S(=O)(=O)N(C)C[C@@H]1Oc2cc(C#CCC(C)C)ccc2S(=O)(=O)N([C@H](C)CO)C[C@H]1C | inactive
C[C@@H]1CN([C@@H](C)CO)C(=O)Cc2cc(NC(=O)NC3CCCCC3)ccc2O[C@H]1CN(C)Cc1ccc(Oc2ccccc2)cc1 | inactive
COc1ccc(NC(=O)Nc2ccc3c(c2)C(=O)N([C@@H](C)CO)C[C@@H](C)[C@H](CN(C)C(=O)Nc2ccccc2)OCCCC[C@H](C)O3)cc1 | inactive
COc1ccc(S(=O)(=O)Nc2ccc3c(c2)CC(=O)N([C@@H](C)CO)C[C@@H](C)[C@@H](CN(C)S(=O)(=O)c2ccccc2)O3)cc1 | inactive
Cc1cn([C@H]2C[C@H](O)[C@@H](CO)O2)c(=O)[nH]c1=O | inactive
CO[C@H]1CN(C)C(=O)c2cc(NC(=O)Nc3ccccc3)ccc2OC[C@H](C)N(C(=O)CN(C)C)C[C@H]1C | inactive
O=C1O[C@H](c2ccccc2)[C@H](c2ccccc2)N2[C@H]1[C@@H](C(=O)N1CCCCCCC1)[C@]1(C(=O)Nc3ccc(C#CC4=CCCCC4)cc31)[C@H]2c1ccccc1OCCO | inactive
C[C@H]1CCCCO[C@H](CN(C)S(=O)(=O)c2ccccc2)[C@@H](C)CN([C@@H](C)CO)C(=O)c2cc(NC(=O)Nc3ccc(F)cc3)ccc2O1 | active
C[C@H](CO)N1C[C@H](C)[C@@H](CN(C)Cc2ccc(Oc3ccccc3)cc2)Oc2c(NC(=O)Nc3ccccc3)cccc2C1=O | inactive
CCCNC(=O)Nc1ccc2c(c1)OC[C@H](C)N(Cc1ccc(-c3ccccn3)cc1)C[C@H](C)[C@H](OC)CN(C)C2=O | inactive
C[C@@H]1CCCCO[C@@H](CN(C)CC2CCCCC2)[C@@H](C)CN([C@H](C)CO)C(=O)c2cc(NC(=O)CCCCCC(=O)Nc3ccccc3N)ccc2O1 | inactive
Cc1noc(C)c1NC(=O)Nc1ccc2c(c1)CC(=O)N([C@@H](C)CO)C[C@H](C)[C@@H](CN(C)Cc1ccc(Oc3ccccc3)cc1)O2 | inactive
Cc1ccc(S(=O)(=O)N(c2cccc(-n3cc(CCC(=O)NO)nn3)c2)S(=O)(=O)c2ccc(C)cc2)cc1 | active
COc1ccccc1-c1cccc(-c2nc(C(=O)Nc3nccs3)cc3c2[C@@H](CCO)N(C(=O)CC2CC2)C3)c1 | active
O=C(NCc1cccc(F)c1)[C@H]1[C@H](CO)[C@H]2Cn3c(cccc3=O)[C@@H]1N2C(=O)c1cnccn1 | inactive
COc1ccc(CN2C[C@@H](C)[C@H](OC)CN(C)C(=O)c3cc(NC(=O)c4nc5ccccc5s4)ccc3OC[C@H]2C)cc1 | inactive
C=CC(=O)Nc1cccc([C@@H](CCc2ccc(OC)c(OC)c2)OC(=O)[C@@H]2CCCCN2C(=O)C(=O)C(C)(C)CC)c1 | inactive
CCNc1nc(OCCO)nc(N(C)C)n1 | inactive

Structure (SMILES) | cytotoxicity call
COc1ccc(S(=O)(=O)Nc2ccc3c(c2)C(=O)N([C@H](C)CO)C[C@H](C)[C@H](CN(C)Cc2ccc(Cl)c(Cl)c2)O3)cc1 | inactive
Cc1noc(C)c1NC(=O)N(C)C[C@H]1OCCCC[C@@H](C)Oc2ccc(NS(=O)(=O)c3ccccc3)cc2C(=O)N([C@@H](C)CO)C[C@@H]1C | inactive
Cc1ccc(S(=O)(=O)Nc2ccc3c(c2)C(=O)N([C@@H](C)CO)C[C@H](C)[C@@H](CN(C)S(=O)(=O)c2ccc(F)cc2)OCCCC[C@H](C)O3)cc1 | inactive
C[C@H]1CN([C@@H](C)CO)C(=O)Cc2cc(NC(=O)Nc3ccc(F)cc3)ccc2O[C@@H]1CN(C)Cc1ccc(Cl)c(Cl)c1 | active
C[C@@H]1CN([C@H](C)CO)C(=O)c2cccc(NC(=O)NC3CCCCC3)c2O[C@H]1CN(C)Cc1ccc(Cl)c(Cl)c1 | inactive
C[C@H](CO)N1C[C@H](C)[C@@H](CN(C)CC2CCOCC2)Oc2cc(-c3cccnc3)ccc2S1(=O)=O | inactive
C[C@H]1CN([C@@H](C)CO)C(=O)Cc2cc(NC(=O)CCN3CCOCC3)ccc2O[C@H]1CN(C)Cc1ccc(C(=O)Nc2ccccc2N)cc1 | inactive
C[C@H](CO)N1C[C@H](C)[C@@H](CN(C)S(=O)(=O)c2ccc(F)cc2)OCCCC[C@H](C)Oc2ccc(NC(=O)Nc3ccc(C(F)(F)F)cc3)cc2C1=O | inactive
CC(C)NC(=O)Nc1ccc2c(c1)CC(=O)N([C@H](C)CO)C[C@H](C)[C@@H](CN(C)Cc1ccc(-c3ccccc3)cc1)O2 | inactive
COc1cc2c(cc1OC)CN(C[C@H]1C[C@H](c3ccccc3)O[C@H](c3ccc(NC(=O)CCCCCCC(=O)NO)cc3)O1)CC2 | active
C[C@H](CO)N1C[C@H](C)[C@H](CN(C)C(=O)Nc2ccc(F)cc2)OCCCC[C@H](C)Oc2ccc(NC(=O)NC3CCCCC3)cc2C1=O | inactive
C[C@H]1CN([C@@H](C)CO)C(=O)c2cc(NC(=O)Cc3ccccc3)ccc2O[C@H]1CN(C)S(=O)(=O)c1cccs1 | inactive
C[C@@H]1CN([C@H](C)CO)C(=O)c2cc(NC(=O)Nc3ccccc3)ccc2O[C@@H](C)CCCCO[C@@H]1CN(C)Cc1ccc(Cl)c(Cl)c1 | active
C[C@H]1CN([C@@H](C)CO)C(=O)Cc2cc(NC(=O)c3ccncc3)ccc2O[C@@H]1CN(C)Cc1ccc(Oc2ccccc2)cc1 | inactive
Cc1ccc(S(=O)(=O)N(C)C[C@H]2Oc3ncc(-c4ccncc4)cc3C(=O)N([C@@H](C)CO)C[C@@H]2C)cc1 | inactive
C[C@@H]1CN([C@@H](C)CO)S(=O)(=O)c2ccc(C#CC(C)(C)O)cc2O[C@@H]1CN(C)C(=O)C1CCCCC1 | inactive
COc1ccc(NC(=O)Nc2ccc3c(c2)C(=O)N([C@@H](C)CO)C[C@@H](C)[C@@H](CN(C)S(=O)(=O)c2ccc(C)cc2)OCCCC[C@@H](C)O3)cc1 | inactive
C[C@@H]1CCCCO[C@@H](CN(C)C(=O)NC2CCCCC2)[C@H](C)CN([C@@H](C)CO)C(=O)c2cc(NC(=O)NC3CCCCC3)ccc2O1 | inactive
Cc1cc(=O)n(CCO)c(=O)[nH]1 | inactive
CC(C)(C)c1ccc(-c2nc3ccccc3s2)cc1 | inactive
COc1ccc(-c2oc3cc(OC)c(OC)c(OC)c3c(=O)c2OC)cc1OC | active
